# CHT PAM – CHT positive allosteric modulators, primary screen, cell-based, membrane potential dye, choline EC20; High affinity choline transporter 1 (Homo sapiens), Q9GZV3; CHT-expressing cells; active compounds read high; LV-AA mutant CHT in HEK293 cells; 0.49% of 310,000 active; B-score at 10 µM;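 active = initial fluorescence not abnormally high and integrated response B-score, plate-corrected, over 3 SD above library mean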
# MEKK2 mut-MEK5 – MEK5 binding signal on mutant MEKK2 PB1, primary screen, biochemical, multiplex bead flow cytometry, Alexa488-MEK5 | 0.35% of 290,000 active | Alexa488-MEK5 binding to MEKK2 mutant | percent response, % at 10 µM; in the data active = percent response above about 24%, passing the limit was not always enough
# Mot1-301 SUMO – yeast Mot1-301 growth rescue at high temperature, primary screen, SUMOylation pathway inhibitor project, S. cerevisiae, ATP luminescence, 38.5C. S. cerevisiae Mot1-301 growth rescue; percent above DMSO median, 100 means doubled. 1% of 320,000 active. growth rescue, % at 18.8 µM. AID 2716, 2010;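 active = every valid replicate shows activation above 250% relative to neutral control wells; inactive = the rest, any valid replicate at or below 250%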
# CHT block – inhibitors of human choline transporter CHT | High affinity choline transporter 1 (Homo sapiens), Q9GZV3 | CHT-expressing cells, membrane potential dye, choline response; active compounds read low | B-score at 10 µM | 0.86% of 310,000 active;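 active = B-score over 3 SD under the library average, and starting fluorescence ratio not unusually high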;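 note: choline stimulus applied at its EC90 after an EC20 pre-addition; B-score computed on integrated fluorescence ratio after choline addition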
# MEKK3 PB1 HTS – modulators of MEKK3-MEK5 PB1 binding, primary screen, biochemical, wildtype MEKK3, multiplex bead flow cytometry, Alexa488-MEK5; binding response (% of control), % at 10 µM; bead-based flow cytometry, Alexa488-MEK5 binding to MEKK3; actives lie on both sides; 0 = blocked by unlabeled MEK5, 100 = vehicle; AID 1529, 2009; 1.4% of 290,000 active;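 active = binding response more than 3 SD above or below the average of its plate-row segment, actives on both sides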;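 note: Alexa488 bead fluorescence after subtracting the streptavidin-only scavenger bead signal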
# Target sequence (Q99759 whole entry, looked up): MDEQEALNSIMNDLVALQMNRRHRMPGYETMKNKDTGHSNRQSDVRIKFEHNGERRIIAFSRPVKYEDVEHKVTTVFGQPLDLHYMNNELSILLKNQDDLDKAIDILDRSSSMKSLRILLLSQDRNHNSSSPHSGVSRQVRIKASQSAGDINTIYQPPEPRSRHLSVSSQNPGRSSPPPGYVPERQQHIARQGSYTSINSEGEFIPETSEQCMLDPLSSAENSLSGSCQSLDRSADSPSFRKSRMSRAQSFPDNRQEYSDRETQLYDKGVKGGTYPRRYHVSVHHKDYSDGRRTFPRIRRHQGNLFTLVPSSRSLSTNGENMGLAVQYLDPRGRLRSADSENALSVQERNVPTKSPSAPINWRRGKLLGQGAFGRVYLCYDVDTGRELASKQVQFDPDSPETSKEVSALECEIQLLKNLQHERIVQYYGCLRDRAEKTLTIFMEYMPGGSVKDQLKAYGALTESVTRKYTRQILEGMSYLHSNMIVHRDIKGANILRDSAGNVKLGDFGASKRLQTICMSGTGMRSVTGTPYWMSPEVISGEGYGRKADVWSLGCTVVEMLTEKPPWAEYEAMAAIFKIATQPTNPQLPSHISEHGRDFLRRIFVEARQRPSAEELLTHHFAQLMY
# MEKK2wt PB1 HTS – modulators of MEK5 binding to wildtype MEKK2, primary screen, biochemical, multiplex bead flow cytometry, Alexa488-MEK5 | AID 1531, 2009 | Mitogen-activated protein kinase kinase kinase 2 (Homo sapiens), Q9Y2U5 | binding response (% of control), % at 10 µM | 1.1% of 290,000 active | Alexa488-MEK5 binding to MEKK2 WT; actives lie on both sides; in the data active = binding response below about 67% or above about 130%
# A number is an active result; . = inactive; / = no result given; + = active, no number; ! = a repeat was not active; [ ] = dose if it differs, or a comment. Compounds with a hit are over-represented: about 4.1% of the library has one in this group of screens.
SMILES,CHT PAM,MEKK2 mut-MEK5,Mot1-301 SUMO,CHT block,MEKK3 PB1 HTS,MEKK2wt PB1 HTS
CCCCSC1=NN1c1nc(N)nc(C)c1CC,.,.,.,.,.,.
Cc1ccc(N2C(=O)CC(=O)NC2=O)cc1Cl,.,.,.,.,.,.
O=C(c1ccc(Cl)cc1)C1CCCN(Cc2ccc3ncccc3c2)C1 (stereo not drawn),.,.,258,.,.,.
CC1(C)OC(c2ccccc2)=C/C(=C/C=C2C(=O)NC(=S)NC2=O)O1,.,.,.,.,73[inhibitor],-5.0[inhibitor]
C=C1[C@@H](OC(C)=O)[C@]23C[C@@H]1[C@@H](OC(C)=O)CC2[C@]12C4C[C@H]3[C@H]1N(CC)C[C@]4(C)CC[C@@H]2O (stereo partly drawn),.,.,.,.,.,.
COc1cc2c(c(OC)c1OC)-c1ccc(O)c(=O)cc1[C@@H](NC(C)=O)CC2,/,/,.,/,/,/
O=c1[nH]c(=S)n(-c2ccc(Br)cc2)c(O)c1C=Nc1ccc(N2CCOCC2)cc1,.,.,.,.,.,.
CC(C)(C)NC(=O)NC(=O)CN1CC=C(c2ccccc2)CC1,.,60,.,.,.,.
CC(=O)O[C@H]1CC[C@@]2(C)C(=CC[C@@H]3[C@@H]2CC[C@]2(C)C(=O)CC[C@@H]32)C1,.,/,483,.,/,/
CN[C@H]1C[C@H]2O[C@@](C)([C@H]1OC)n1c3ccccc3c3c4c(c5c6ccccc6n2c5c31)C(=O)NC4,.,/,/,-5.3,/,/
COC(=O)C1=C(c2ccc3ccccc3c2)C[C@@H]2CC[C@H]1N2C(=O)NCCNC(C)=O,/,/,.,/,/,/
C[C@H]1C[C@@H](C)C(=O)[C@@H]([C@H](O)CC2CC(=O)NC(=O)C2)C1,.,.,430,.,.,.
CC(C)c1ccc(N2C(=O)NC(=O)/C(=C/C=C/c3ccco3)C2=O)cc1,.,.,.,.,.,60[inhibitor]
CC(C)(C)C(=O)O[C@H]1CC[C@@]2(C)C(=CC(=O)C3C2CC[C@]2(C)C(=O)CCC32)C1 (stereo partly drawn),/,/,.,/,/,/
O=C(O)c1ccccc1-c1ccc(C=C2C(=O)N(c3ccccc3)C(=S)N(c3ccccc3)C2=O)o1,.,.,.,.,.,.
C[C@]12CCC3C(CC[C@H]4C[C@@H](O)CC[C@]34C)C1C/C(=N/O)[C@@H]2O (stereo partly drawn),/,/,.,/,/,/
C[C@]12CCC3C(CC[C@H]4C[C@H](O)CC[C@]34C)C1C[C@@H](CCCCl)[C@@H]2O (stereo partly drawn),/,/,.,/,/,/
C=CCn1c(O)c(/C=C2/C=c3ccccc3=N2)c(=O)[nH]c1=S,.,.,.,.,.,.
COC(=O)C[C@]1(C(=O)OC)CN(C#N)N(c2ccc(Cl)cc2)C12c1ccccc1-c1ccccc12,.,.,412,.,.,.
COc1cc2c(c(OC)c1OC)-c1ccc(O)cc1[C@@H](NC(C)=O)CC2,8,/,.,.,/,/
CN1C(=O)COc2c(C(=O)NC3CN4CCC3CC4)cc(Cl)cc21 (stereo not drawn),8.9,.,.,.,.,.
CCc1ccc(C(=O)C23CN4CN(CN(C4)C2)C3)cc1,.,.,351,.,.,.
COC(=O)C1=C(c2ccc(C(C)=O)cc2)C[C@@H]2CC[C@H]1N2C(=O)N1CCC(O)CC1,/,/,.,/,/,/
COC1C(OC(=O)c2ccc(C)[nH]2)C(O)C(Oc2ccc3c(O)c(NC(=O)c4ccc(O)c(CC=C(C)C)c4)c(=O)oc3c2Cl)OC1(C)C (stereo not drawn),.,.,.,.,.,.
CCC(C)n1c(O)c(/C=N/Nc2ccccc2)c(=O)[nH]c1=S (stereo not drawn),.,.,355,.,.,.
SMILES,CHT PAM,MEKK2 mut-MEK5,Mot1-301 SUMO,CHT block,MEKK3 PB1 HTS,MEKK2wt PB1 HTS
O=c1[nH]c(=S)n(C2CC2)c(O)c1/C=N/Nc1ccccc1,.,.,282,.,.,.
Cc1cccc(N=Cc2c(O)n(-c3ccccc3C)c(=O)[nH]c2=O)c1,.,.,280,.,.,.
O=C(Nc1nccs1)c1c(O)c2c(n(Cc3ccco3)c1=O)CCCC2,.,.,.,.,.,-4.0
[N-]=[N+]=NC1C[C@H](n2ccc(=O)[nH]c2=O)O[C@@H]1CO (stereo partly drawn),.,.,.,.,.,.
O=c1[nH]c(=S)n(-c2ccccc2F)c(O)c1C=Nc1ccc(N2CCOCC2)cc1,.,.,+,.,.,.
O=C(Nc1ccc(Cl)cc1C(=O)c1ccccc1)c1ccc(Br)o1,.,.,.,.,.,.
CCCCn1c(=O)c(C(=O)NCc2ccc(Cl)cc2)c(O)c2ccccc21,.,.,.,.,.,.
COc1ccc(CC2(CCc3ccncc3)C(=O)NC(=O)NC2=O)c(OC)c1,.,.,281,.,.,.
c1ccc(-c2cc(-c3ccccc3)[n+](-c3ccccc3)c(-c3ccccc3)c2)cc1,.,.,.,.,.,.
CCNc1cc(N2CCNCC2)ccc1[N+](=O)[O-],7.3,/,.,.,/,/
O=C(COc1ccc(Br)cc1)N1CCN(Cc2ccc3c(c2)OCO3)CC1,.,.,.,.,.,.
O=[N+]([O-])c1ccc(Cl)c(Cl)c1Cl,/,/,.,/,/,/
O=c1[nH]c(=O)n(CCC2=CCCCC2)c(O)c1/C=N/Nc1ccccc1,.,.,291,.,.,.
Cc1nn(Cc2ccccc2)c(C)c1C(=O)O,.,.,.,.,.,.
O=C(c1ccco1)C12CN3CN(CN(C3)C1)C2,.,.,.,.,.,.
COc1ccc(N2C(=O)/C(=C/c3ccc(OC)c(OC)c3)C(=O)NC2=S)cc1,.,.,.,.,.,.
CN1CCc2nc3sc(C(=O)NC4CC4)c(N)c3cc2C1,.,.,.,.,.,.
O=[N+]([O-])c1ccc(N2CCCCC2)c2ncccc12,.,.,.,.,.,.
O=[N+]([O-])c1ccc(N2CCNCC2)cc1NC1CC1,6.4,/,.,.,/,/
Cc1cc2c(C(C)C)c(O)c(O)c(C=O)c2c(O)c1-c1c(C)cc2c(C(C)C)c(O)c(O)c(C=O)c2c1O,/,.,/,/,42![inhibitor],58[inhibitor]
CCN(CC)C(=O)c1ccc(NC(=O)c2c(C)noc2C)cc1,/,/,.,/,/,/

# Bioassay records (PubChem)
